Compound activity as filed in PubChem BioAssay.
FMDV inh = antivirals against foot and mouth disease virus; AID 1159524; 1.2% of 410,000 active; Potency, µM (highest dose often 57.9 µM), inactives show at the highest dose activity change, negative = inhibition, hits mostly inhibitors; FMDV antiviral cell-based qHTS; calls by dose curve; tested in HEK293T cells; also: read-out not given here; potency is read from the fitted curve at half-maximal effect; nearly all actives have a fitted effect of over 45% in size
HCMV antiviral = inhibitors of human cytomegalovirus | HFF cells, HCMV-luciferase reporter, 72 h; hits give low values | activity change, negative = inhibition, % at 57.5 µM | 4.5% of 410,000 active | AID 1259415; in the data active = activity change below about -60%; inconclusive = no clear call, values can overlap the other calls; inactive = above about -39%
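HFF cells seeded 16 h at 37C, treated with compounds, infected with luciferase-reporter HCMV at MOI 1 PFU/cell; luciferase read at 72 h post infection, normalized to buffer-only and Salinomycin controls.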
Marburg entry inh = Marburg virus entry inhibition; Marburg virus pseudotyped entry inhibition, cell reporter; Potency, µM (titrated, usually from 37.8 µM), for the others: top-dose activity change, negative = inhibition, most hits filed as inhibitors; 1.8% of 300,000 active; calls by dose curve; tested in HEK293 cells; also: potency is read from the fitted curve at half-maximal effect
VACV Venus inh = inhibitors of vaccinia virus (Venus reporter); AID 720580; Potency, µM (highest dose often 36.5 µM), inactives show at the top dose activity change, negative = inhibition, actives largely listed as inhibitors; Vaccinia virus Venus reporter expression, fluorescence; 0.46% of 330,000 active; calls by dose curve; tested in A549 cells; also: potency is read from the fitted curve at half-maximal effect; nearly all actives have a fitted effect of over 30% in size
Lassa entry inh = inhibitors of Lassa virus binding or cell entry; Lassa virus pseudotype entry inhibition, cell reporter; AID 540256; Potency, µM (doses to about 37.9 µM), for the others: at the top dose activity change, negative = inhibition, hits mostly inhibitors; 1.2% of 300,000 active; calls by dose curve; tested in HEK293 cells; also: potency is read from the fitted curve at half-maximal effect; nearly all actives have a fitted effect of over 50% in size
VACV mCherry inh = vaccinia inhibition (mCherry reporter); Potency, µM (top dose mostly 36.5 µM), for inactives: at the top dose activity change, negative = inhibition, hits mostly inhibitors; 0.63% of 310,000 active; AID 720579; Vaccinia virus mCherry reporter infection, fluorescence; calls by dose curve; tested in A549 cells; also: potency is read from the fitted curve at half-maximal effect; nearly all actives have a fitted effect of over 35% in size
Numbers without * were called inactive; i = inactive; ? = inconclusive; . = no result given; ! = not active in a repeat; [ ] = dose if it differs, or a comment. Sampled rows, rich in hits. Any-hit rate of the full collection: about 6.5%. % is scaled to controls: 0 for no effect and ±100 for the full control effect.

SMILES	FMDV inh	HCMV antiviral	Marburg entry inh	VACV Venus inh	Lassa entry inh	VACV mCherry inh
O=C(CCN1C(=O)/C(=C/c2ccccc2Cl)SC1=S)NNC(=O)c1cccnc1	-9%	26	?	-21%	2%	-2%
CSc1ccc(C(=S)N2CCN(Cc3ccccc3)CC2)cc1	-11%	-20	-5%	.	16µM*	.
Cc1ccc(NC(=O)N[C@H]2CC[C@@]34CCCN3C(=O)CCC[C@H]4[C@H]2C)cc1	.	-3	.	.	.	.
CN(C)c1ccc(/C=C/c2ccc3cc(N)ccc3n2)cc1	.	.	.	12%	.	14%
Cc1ccc(C(=O)NC(=C(Cl)Cl)S(=O)(=O)c2ccc(C)cc2)cc1	18µM*	-60*	?	?	?	?
C=CCNC(=O)c1onc(CSc2cc(C)cc(C)c2)c1C(=O)NCC=C	-26%	?	.	.	.	3.2µM*
COC(=O)c1cc2oc3ccccc3c2n1Cc1ccccc1Cl	-12%	-17	1%[46.1 µM]	-7%	.	-6%
CCOC(=O)c1csc(NC(=O)c2ccc(S(=O)(=O)N(C)C)cc2)n1	.	-63*	-3%	-11%	-16%	-26%
O=C(CSc1nc2ccccc2[nH]1)Nc1ccccc1N1CCOCC1	?	-6	8.9µM*	-21%	-19%	i
O=C1NC(=Nc2cccc(O)c2)S/C1=C\c1cccnc1	20%	?	?	-16%	?	-10%
O=C(c1cc2ccc3cccnc3c2[nH]1)N1CCN(c2ccccc2)CC1	7%	-8	.	-3%	29%[46.1 µM]	-18%
Cc1ccc(NC(=O)CNc2ccccc2N2CCCC2=O)cc1S(=O)(=O)N1CCCCC1	0%	47	?	-21%	?	-18%
CC(C)(CNC(=O)c1cnn(-c2nccc(-c3cc4ccccc4o3)n2)c1C1CC1)N1CCOCC1	6%	.	.	-1%	.	0%
Cc1ccc(O)c(C(CC(=O)NCC2(c3ccccc3)CCCC2)c2ccccc2)c1 (centres undefined)	?	-99*	?	-11%	?	-19%
O=S(=O)(c1ccc(Cl)cc1)N1CCN=C1SCc1cccnc1	-2%	-75*	.	-26%	.	-16%
CCN(C[C@H]1N[C@@](CC)(C(=O)OC)[C@H]2C(=O)N(C)C(=O)[C@@H]12)C(=O)Nc1ccc(C)cc1	0%	-4	.	?	.	i
COc1ccc(C2=NS(=O)(=O)N(C)C(C(=O)Nc3ccc(OC)c(OC)c3)=C2)cc1	?	?	.	-9%	.	i
c1ccc(CCNc2ccc3ncc(-c4cccc5ccccc45)n3n2)nc1	-27%	-35	.	-4%	.	i
O=C(NC1CC2CCCC(C1)N2C(=O)Nc1ccc(Cl)c(C(F)(F)F)c1)C1CC1 (centres undefined)	?	-6	-5%	.	5%	.
Cc1ccc2oc(/N=C(\N)NC(=O)C(C)(C)C)nc2c1	35µM*	-90*	?	-18%	?	0%
Cc1cc(C)n(CCCN2CCC(C(=O)Nc3cccc(-c4cccc(F)c4)c3)CC2)n1	?	-100*	13µM*	?	-8%	?
CC1(C(=O)Nc2ccc(Cl)c(Cl)c2)CCN1Cc1ccccc1OC(F)F (centres undefined)	32µM*	122	.	-24%	.	i
Cc1ccc(-c2csc3ncnc(N4CCN(C(=O)c5ccccc5)CC4)c23)cc1	25µM*	-70*	?	?	?	-5%[1.46 µM]
COc1ccccc1CN(Cc1nc2ccccc2c(=O)[nH]1)S(=O)(=O)c1ccc(C)cc1	.	-99*	8%	-7%	2%	-27%
COc1ccc2ccccc2c1CN1CCC2(CCC(CNC(=O)c3ccccc3)O2)CC1 (centres undefined)	-18%	.	.	-9%	.	i
SMILES	FMDV inh	HCMV antiviral	Marburg entry inh	VACV Venus inh	Lassa entry inh	VACV mCherry inh
Cc1ccc(-c2cn(CCN)c(=O)cn2)cc1	.	11	.	.	.	.
COc1ccc(CN(CCC(c2ccc(F)cc2)C2CCOC(C)(C)C2)C(=O)c2ccco2)cc1 (centres undefined)	?	-4	7.9µM*!	-14%	?	-15%
COc1ccc(N2CCN(CC(=O)Nc3ncc(C)s3)CC2)cc1	-16%	-18	.	.	.	.
COc1ccc(C(=O)NCCS(=O)(=O)N2CCN(Cc3ccccc3)CC2)cc1	-21%	5	-3%[46.1 µM]	-2%	-18%	-8%
CCCC(=O)NC(c1ccc(Cl)cc1)c1ccc2cccnc2c1O (centres undefined)	-9%	-100*	3.5µM*	?	4µM*	?
O=C(Nc1ccc(F)cc1)C(Sc1nc2ccccc2[nH]1)c1ccccc1 (centres undefined)	-16%	-33	?	?	-29%	?
O=[N+]([O-])c1ccc2c(c1)C=CC2	.	.	.	-10%	.	-13%
COC(=O)C1=C(C)N(Cc2ccccc2)C(=NCC2CC2)NC1c1ccccc1 (centres undefined)	.	.	-1%[14.2 µM]	.	.	.
C[C@@H]1CN([C@H](C)CO)S(=O)(=O)c2ccc(Br)cc2O[C@@H]1CN(C)C(=O)Nc1ccc(C(F)(F)F)cc1	-18%	-10	.	?	.	?
C=CCCC(=O)N1C[C@H]2CON(C)[C@H]2C[C@H]1c1ccc(Br)cc1	-17%	-101*	.	-4%	.	-5%
CCOC(=O)C1=C2C=C(OC)C=CC2OC1CN(CC)CC (centres undefined)	.	.	-17%[46.1 µM]	.	.	.
O=C(O)c1cccc(NC(=O)c2ccc(COc3ccc(Cl)cc3)cc2)c1	41%	29	.	.	.	.
O=C(N/N=C/c1ccncc1)c1cc2ccccc2cc1O	10%	-13	.	.	.	.
O=C(Nc1ccc(Cl)cc1)Nc1nnc(CSCc2ccccc2Cl)s1	?	-91*	.	.	.	.
CCOC(=O)c1cc(C)n(-c2ccccc2)c1C	44%	-77*	28%[46.1 µM]	1%[7.34 µM]	-2%	0%[7.34 µM]
Cc1ccccc1CN(C)Cc1cc(=O)oc2c(C)c(C)ccc12	?	-15	4µM*	-6%	2.8µM*	-28%
COc1ccc(Nc2nc(N3CCCCC3)nc(N3CCCCC3)n2)c(OC)c1	-23%	-16	-7%	.	-3%	.
O=C(Nc1nc2ccc(F)cc2s1)c1nc(S(=O)(=O)Cc2ccccc2)ncc1Cl	28µM*	-107*	-10%[46.1 µM]	-26%	4.5µM*	-29%
Oc1ccc(/C=N/Nc2cc(N3CCOCC3)nc(N3CCOCC3)n2)cc1O	?	-26	?	?	6%	-23%
O=C(N/N=C\c1c(O)ccc2ccccc12)c1ccc(S(=O)(=O)N2CCCCC2)cc1	-12%	-103*	1.3µM*	0%	?	-9%
O=C(CNC(=O)c1ccc(-c2ccccc2)cc1)OCc1ccc(Br)cc1	47%	15	-21%[46.1 µM]	0%	14%	i
COc1ccc(NC(=O)/C=C/c2ccccc2)cn1	44%	10	12%	-9%	-7%	-13%
O=C(CSc1ncnc2c1oc1ccccc12)N1CCN(c2ccccc2)CC1	0%	37	1%	.	6%	.
O=c1cc(N2CCCCC2)c(-c2ccccc2)nn1Cc1c(Cl)cccc1Cl	?	?	?	?	13µM*	?
Cc1ccc(C2c3c(-c4ccccc4O)n[nH]c3C(=O)N2CCc2ccccc2)cc1 (centres undefined)	-16%	-94*	?	-9%[7.34 µM]	?	-9%[7.34 µM]
CCN(CC)S(=O)(=O)c1cc(NC(=O)Cn2ncc(Cl)c(Cl)c2=O)ccc1C	-93%	-79*	.	?	.	?
